Results from PubChem BioAssay (EPA / NIEHS).
The source made the active and inactive calls. Rule for the calls: active = hit-call score of the fitted dose curve at least 0.9, where 1 is the maximum; inactive = score below 0.9.

The molecules below were run on CD90, THY1 (gene 7070) (assay: BSK_BF4T_CD90: BioMAP Diversity Plus: BF4T Assay for CD90 Biomarker Activity (AID 2284262)). Settings: primary human bronchial epithelial cells with fibroblasts.
Experimental: BSK_BF4T is a cell-based, multiplexed-readout assay that uses bronchial epithelial cells and dermal fibroblasts, a human vascular primary cell, with measurements taken at 24 hours after chemical dosing in a microplate: 96-well plate.BSK_BF4T_CD90 is an assay component measured in the BSK_BF4T assay. It measures CD90 antibody related to regulation of gene expression using ELISA technology.Data from the assay component BSK_BF4T_CD90 was analyzed at the endpoint, BSK_BF4T_CD90, in the positive analysis fitting direction relative to DMSO as the negative control and baseline of activity. Using a type of binding reporter, gain or loss-of-signal activity can be used to understand protein changes. To generalize the intended target to other relatable targets, this assay endpoint is annotated to the 'cytokine' intended target family, where the subfamily is 'inflammatory factor'.
The levels of cell surface (or secreted, indicated by the prefix "s") biomarker endpoints were measured by ELISA. Overt cytotoxicity to cells in confluent adherent cultures (all systems other than the BT system) was assessed by measuring total protein levels using sulforhodamine B (SRB) staining in parallel cultures at the time of biomarker measurements, indicated as SRB endpoints. For proliferation assays for adherent cell types, individual cell types are cultured at sub-confluence and relative cell numbers quantified by SRB staining at time points optimized for each system (48 h: 3C and CASM3C systems; 72 h: BT and HDF3CGF systems; 96 h: SAg system). SRB was performed by staining cells with 0.1% SRB after fixation with 10% TCA and reading wells at 560 nm.Viability and proliferation of PBMC (T cells) was quantified by Alamar Blue reduction for the SAg and BT systems. For PBMC viability (referred to as PBMC Cytotoxicity within the assay endpoint names), cells were plated (75,000/well in a 96-well plate) and then chemical samples added for 1 h before addition of activators, SEB and TSST-1 (20 ng/mL final concentration each). Cells were incubated for 90 h. Then, Alamar Blue (20 uL/well) (Invitrogen, Cat DAL1100) was added for 6 h, and the plates were read with a fluorescence microplate reader at 546/580 nm (excitation/emission). For PBMC proliferation, cells were plated and activated as above but incubated for only 16 h prior to addition of Alamar Blue. Plates were read after 6 h.

Row | Structure (SMILES) | outcome
1 | NCC(F)(F)C(F)(F)C(F)(F)C(F)(F)F | inactive
2 | O=S(=O)(O)CCC(F)(F)C(F)(F)C(F)(F)C(F)(F)C(F)(F)C(F)(F)F | inactive
3 | OC(O)(C(F)C(O)(O)C(F)(F)F)C(F)(F)F | inactive
4 | OCCC(F)(F)C(F)(F)C(F)(F)C(F)(F)F | inactive
5 | FC(F)(F)COC(OCC(F)(F)F)OCC(F)(F)F | inactive
6 | FC(F)=C(F)C(F)(F)C(F)(F)C(F)(F)C(F)(F)C(F)(F)C(F)(F)F | inactive
7 | FC(F)(F)C(F)(F)C(F)(F)C(F)(F)C(F)(F)C(F)(F)I | inactive
8 | O=C(Cl)C(F)(F)C(F)(F)C(F)(F)C(=O)Cl | inactive
9 | FC(F)C(F)(F)COCC1CO1 (stereo not given) | inactive
10 | C[Si](C)(C)C(F)(F)C(F)(F)C(F)(F)F | inactive
